Tested on: Vero E6 infected with SARS-CoV-2
Assay: inhibition of SARS-CoV-2 cytopathic effect; higher = more antiviral protection, active = above 15
Conditions: 48 h

Measured: inhibition of SARS-CoV-2 cytopathic effect

NC(=O)c1cn(Cc2c(F)cccc2F)nn1 [rufinamide]
inactive: 1 nM 2.25% | 8.33 nM 1% | 100 nM 2.89% | 833.33 nM 1.75% | 10000 nM 3.51%

COc1ccc(C(=O)Nc2c(Cl)cncc2Cl)cc1OC1CCCC1 [piclamilast]
inactive: 1 nM -1.88% | 8.33 nM -0.22% | 100 nM 0.16% | 833.33 nM -2.24% | 10000 nM -0.91%

CCCCCCCCCCOc1cc2c(O)c(C(=O)OCC)cnc2cc1OCC [decoquinate]
inactive: 1 nM -0.9% | 8.33 nM -0.75% | 100 nM -1.59% | 833.33 nM -0.59% | 10000 nM 2.03%

CCN1CCN(C(=O)N[C@@H](C(=O)N[C@@H]2C(=O)N3[C@@H]2SC(C)(C)[C@@H]3C(=O)O)c2ccccc2)C(=O)C1=O [piperacillin]
inactive: 1 nM -0.76% | 8.33 nM 0.86% | 100 nM -1.44% | 833.33 nM -0.01% | 10000 nM 0.01%

COc1ccc2c(c1)[C@]13CCCC[C@@H]1[C@H](C2)N(C)CC3 [dextromethorphan]
inactive: 1 nM 0.17% | 8.33 nM -0.37% | 100 nM 0.6% | 833.33 nM 0.81% | 10000 nM -0.1%

CC(=O)N[C@@H](Cc1c[nH]c2ccccc12)C(=O)OCc1cc(C(F)(F)F)cc(C(F)(F)F)c1
inactive: 1 nM 0.3% | 8.33 nM 1.3% | 100 nM 2.32% | 833.33 nM 1.61% | 10000 nM 4%

COc1cc(OC)c(/C=C2/C(=O)Nc3ccccc32)c(OC)c1
inactive: 1 nM 2.03% | 8.33 nM 1.86% | 100 nM 2.55% | 833.33 nM 1.29% | 10000 nM -1.88%

COc1cc(C(C)=O)ccc1OCCCN1CCC(c2noc3cc(F)ccc23)CC1 [iloperidone]
inactive: 1 nM -1.11% | 8.33 nM -0.19% | 100 nM 0.99% | 833.33 nM -0.53% | 10000 nM -3.95%

OCCN1CCN(CC/C=C2/c3ccccc3Sc3ccc(C(F)(F)F)cc32)CC1 [flupentixol]
inactive: 1 nM -4.51% | 8.33 nM 0.12% | 100 nM -2.01% | 833.33 nM -0.29% | 10000 nM 0.08%

O=C(CCCCCCNC(=O)c1cnc(N(c2ccccc2)c2ccccc2)nc1)NO
inactive: 1 nM -0.34% | 8.33 nM -1.04% | 100 nM 2.13% | 833.33 nM -4.05% | 10000 nM -10.5%

CCCCCCCCCCCCCCCCCCCCCC(=O)O
inactive: 1 nM 2.81% | 8.33 nM 2.25% | 100 nM 1.57% | 833.33 nM 0.29% | 10000 nM 1.77%

CCN(CC)CCNC(=O)c1cc(Cl)c(N)cc1OC [metoclopramide]
inactive: 1 nM -0.44% | 8.33 nM 0.96% | 100 nM 0.31% | 833.33 nM -0.29% | 10000 nM -1.37%

CC[C@@]1(O)C(=O)OCc2c1cc1n(c2=O)Cc2cc3c(CN(C)C)c(O)ccc3nc2-1 [topotecan]
inactive: 1 nM 0.54% | 8.33 nM 1.66% | 100 nM -1.53% | 833.33 nM -6.88% | 10000 nM -15.3%

O=C(C[S+]([O-])C(c1ccccc1)c1ccccc1)NO (stereo not given) [adrafinil]
inactive: 1 nM -1.03% | 8.33 nM -1.5% | 100 nM -3.32% | 833.33 nM 1.58% | 10000 nM -1.53%

CC(=O)CCCCn1c(=O)c2c(ncn2C)n(C)c1=O [pentoxifylline]
inactive: 1 nM 3.31% | 8.33 nM 2.23% | 100 nM 0.1% | 833.33 nM 1.21% | 10000 nM -0.68%

C[C@]12CC/C(=N\OCCN)C[C@@H]1C(=O)C[C@@H]1[C@@H]2CC[C@]2(C)C(=O)CC[C@@H]12 [istaroxime]
inactive: 1 nM 2.17% | 8.33 nM -1.67% | 100 nM 1.45% | 833.33 nM 3.86% | 10000 nM 6.93%

Cc1ccc(OCCSc2ncccn2)c(Br)c1
inactive: 1 nM -2.86% | 8.33 nM -1.79% | 100 nM -1.08% | 833.33 nM -4.19% | 10000 nM -1.49%

CC(C)=CCC[C@](C)(O)[C@H]1CC[C@]2(C)[C@@H]1[C@H](O)C[C@@H]1[C@@]3(C)CC[C@H](O)C(C)(C)[C@@H]3[C@@H](O)C[C@]12C [hemomex-s]
inactive: 1 nM -1.07% | 8.33 nM 0.12% | 100 nM 5.17% | 833.33 nM -0.7% | 10000 nM 0.84%

C[C@]12CC[C@@H](O)C[C@H]1CC[C@@H]1[C@@H]2CC[C@]2(C)C(=O)CC[C@@H]12 [3-alpha-hydroxy-5-beta-androstan-17-one]
inactive: 1 nM -1.07% | 8.33 nM 1.38% | 100 nM 2.2% | 833.33 nM 3% | 10000 nM 2.64%

CCCOc1ccc2[nH]cc(C3=CCNCC3)c2n1
inactive: 1 nM 2.78% | 8.33 nM 1.38% | 100 nM -1.41% | 833.33 nM 2.78% | 10000 nM -1.56%

Oc1ccc(C(O)CNCCCCCCNCC(O)c2ccc(O)c(O)c2)cc1O (stereo not given) [hexoprenaline]
inactive: 1 nM -3.2% | 8.33 nM 0.65% | 100 nM 2.27% | 833.33 nM -1.49% | 10000 nM -2.87%

O=C(O)c1ccc(CN2CCC(CN[C@@H]3C[C@H]3c3ccccc3)CC2)cc1
inactive: 1 nM 0.72% | 8.33 nM 1.52% | 100 nM 1.24% | 833.33 nM 3.6% | 10000 nM 2.94%

N#Cc1ccccc1OCC(O)CNCCNC(=O)Nc1ccccc1 (stereo not given)
inactive: 1 nM 0.6% | 8.33 nM 0.87% | 100 nM -0.54% | 833.33 nM 0.35% | 10000 nM -2.72%

CC(=O)[C@H]1CC[C@H]2[C@@H]3CCC4=CC(=O)CC[C@]4(C)[C@H]3CC[C@]12C [progesterone]
inactive: 1 nM -0.08% | 8.33 nM 0.75% | 100 nM 2.72% | 833.33 nM 2.43% | 10000 nM 5.82%

C[C@@]12C[C@@]3(O)O[C@@H](O1)[C@]1(COC(=O)c4ccccc4)[C@H]3C[C@@]12O[C@@H]1O[C@H](CO)[C@@H](O)[C@H](O)[C@H]1O [paeoniflorin]
inactive: 1 nM -0.01% | 8.33 nM 0.45% | 100 nM 0.1% | 833.33 nM 0.8% | 10000 nM 0.46%

C=C1/C(=C\C=C2/CCC[C@]3(C)[C@@H]([C@H](C)/C=C/[C@@H](O)C4CC4)CC[C@@H]23)C[C@@H](O)C[C@@H]1O [calcipotriol]
inactive: 1 nM -0.16% | 8.33 nM 1.94% | 100 nM -0.66% | 833.33 nM 0.91% | 10000 nM 3.83%

CC[N+](CC)(CC)CC(=O)Nc1c(C)cccc1C
inactive: 1 nM -1.18% | 8.33 nM -2.04% | 100 nM 0.02% | 833.33 nM 0.8% | 10000 nM -0.17%

CCCOC(C(=O)OC1CCN(C)CC1)(c1ccccc1)c1ccccc1 [propiverine]
inactive: 1 nM 0.57% | 8.33 nM 1.63% | 100 nM 0.85% | 833.33 nM -0.19% | 10000 nM 1.89%

CCN1C[C@]2(OC(=O)c3ccccc3NC(C)=O)CC[C@H](OC)[C@@]34[C@@H]2C[C@@H]([C@@H]13)[C@@]1(O)C[C@H](OC)[C@H]2C[C@@H]4[C@]1(O)[C@H]2OC [lappaconite]
inactive: 1 nM 6.58% | 8.33 nM 2.61% | 100 nM 1.75% | 833.33 nM 0.15% | 10000 nM 0.28%

CS(=O)(=O)c1ccc(-c2nnc(/C=C/c3nnc(-c4ccc(C#N)cc4)o3)n2-c2ccccc2Cl)nc1
inactive: 1 nM 0.69% | 8.33 nM 0.31% | 100 nM -0.3% | 833.33 nM -2.5% | 10000 nM 2.17%

CC(=O)O[C@H]1C[C@@]2(C)[C@@H](C[C@@H](O)[C@H]3[C@@]4(C)CC[C@@H](O)[C@@H](C)[C@@H]4CC[C@@]32C)/C1=C(\CCC=C(C)C)C(=O)O [fusidic-acid]
inactive: 1 nM -0.53% | 8.33 nM 0.07% | 100 nM -1.13% | 833.33 nM -8.51% | 10000 nM -1.02%

C[C@@]1(C(=O)O)NCCc2cc(O)c(O)cc21 [salsolinol-1-carboxylic-acid]
inactive: 1 nM 0.05% | 8.33 nM -1.48% | 100 nM -1.16% | 833.33 nM 2.45% | 10000 nM 1.69%

CC(=O)Nc1cccc2c1c(Sc1ccc(Cl)cc1)c(C)n2CC(=O)O
inactive: 1 nM -2.31% | 8.33 nM -3.4% | 100 nM -2.21% | 833.33 nM -0.59% | 10000 nM -0.66%

C[C@@H](O)[C@H]1C(=O)N2C(C(=O)O)=C(S[C@@H]3CN[C@H](C(=O)N(C)C)C3)[C@H](C)[C@H]12 [meropenem]
inactive: 1 nM 0.11% | 8.33 nM 1.38% | 100 nM 0.18% | 833.33 nM 6.2% | 10000 nM -0.92%

Nc1ncn([C@H]2C[C@H](O)[C@@H](CO)O2)c(=O)n1 [decitabine]
inactive: 1 nM 3.33% | 8.33 nM 3.36% | 100 nM 4.5% | 833.33 nM -1.04% | 10000 nM -3.03%

CS(=O)(=O)c1ccc(-c2cnc(NCc3ccco3)n3cnnc23)cc1
inactive: 1 nM 4.45% | 8.33 nM 2.39% | 100 nM 0.36% | 833.33 nM -0.76% | 10000 nM -0.13%

COc1ccc(C(C)(C)C)cc1CN[C@H]1C2CCN(CC2)[C@H]1C(c1ccccc1)c1ccccc1 [maropitant]
inactive: 1 nM 2.55% | 8.33 nM 0.73% | 100 nM -1.99% | 833.33 nM -1.66% | 10000 nM 12.5%

CCCCN1CCCCC1C(=O)Nc1c(C)cccc1C (stereo not given) [bupivacaine]
inactive: 1 nM 2.92% | 8.33 nM -0.56% | 100 nM -2.62% | 833.33 nM 1.82% | 10000 nM 0.61%
